Values without a mark were called inactive. How the calls were made is not given here.
Tested on: Purinergic P2X (rabbit)
Experiment: PubChem AID 1788
Conditions: MDS Pharma lead profiling panel, radioligand binding, at 10 µM, active compounds read high

Work on `CCOC(=O)N1CCC(NCCNC(=O)c2ccccc2C)CC1` yielded an inhibition of 2%.

From PubChem BioAssay AID1788 (Vanderbilt High Throughput Screening Facility, 2009)
